Experimental data published in PubChem BioAssay AID2551 (National Center for Advancing Translational Sciences (NCATS), 2010).
The whole screen tested about 310,000 compounds, of which about 17,000 (5.5%) were called active. Roughly 11% stayed inconclusive and do not appear here. Calls come from the whole dose curve; as a rule, active = well fitted inhibition curve with a large enough effect; inconclusive = small, poorly fitted or top-dose-only effect, or effect the other way; inactive = no such curve, though single readings can be large or run the other way. The list comes from a sample in which actives are over-represented; it also holds similar structures and randomly drawn compounds.

biological target: Nuclear receptor ROR-gamma (Mus musculus) (UniProt P51450); assay: qHTS for inhibitors of ROR gamma transcriptional activity; settings: Drosophila S2 Gal4-RORgamma UAS-luciferase reporter, 20 h; series mostly up to 53.6 µM; activity change, negative = inhibition: at the top concentration; note: nearly all actives have a fitted effect of over 60% in size
How it was run: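 ROR gamma transcriptional activity was tracked as Gal4-UAS luciferase output in stably transfected Drosophila Schneider cells, with compound added 1 hr before 700 uM copper sulfate induction and a 20 hr ambient-temperature incubation.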
% is set by controls: 0 for no effect and ±100 for the full control effect; potency is the fitted concentration of half-maximal effect.

Nuclear receptor ROR-gamma (Mus musculus), sequence (P51450 whole entry, looked up, the tested form may be a part): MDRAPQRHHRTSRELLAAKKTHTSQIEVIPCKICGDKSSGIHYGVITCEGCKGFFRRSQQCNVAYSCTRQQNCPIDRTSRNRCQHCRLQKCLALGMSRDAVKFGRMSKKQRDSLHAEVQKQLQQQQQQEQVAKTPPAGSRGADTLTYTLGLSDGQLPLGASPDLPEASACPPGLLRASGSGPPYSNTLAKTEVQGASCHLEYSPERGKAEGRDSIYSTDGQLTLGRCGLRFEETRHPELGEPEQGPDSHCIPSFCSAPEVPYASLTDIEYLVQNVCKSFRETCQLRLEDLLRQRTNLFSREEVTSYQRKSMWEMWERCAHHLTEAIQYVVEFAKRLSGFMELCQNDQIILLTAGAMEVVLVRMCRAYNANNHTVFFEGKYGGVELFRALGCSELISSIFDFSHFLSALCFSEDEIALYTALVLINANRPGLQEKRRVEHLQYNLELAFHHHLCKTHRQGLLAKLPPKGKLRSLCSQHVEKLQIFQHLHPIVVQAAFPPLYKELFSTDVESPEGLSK

Potency, active:
S=C(NCCc1ccccc1)Nc1ccccc1 3.16 µM
Cc1ccc(C(=O)N/N=C\c2cc(Br)c(Br)o2)cn1 11.2 µM
S=c1[nH]nc(-c2cc(-c3ccccc3)n[nH]2)n1/N=C/c1c2ccccc2cc2ccccc12 7.94 µM
O=C(Nc1nc(-c2ccc(-c3ccccc3)cc2)cs1)c1cnccn1 1.12 µM
Cc1ccc(/C=N\n2c(-c3ccccc3)n[nH]c2=S)s1 3.98 µM
CN(CCOc1ccccc1)Cc1nc2cc(Cl)ccc2c(=O)[nH]1 4.47 µM
C/C(=N\NC(=O)CCn1nc(C)cc1C)C(C)(C)C 11.2 µM
Cc1ccc(Nc2ccccc2N)cc1 11.2 µM
CSc1nc(-c2ccccc2)nc(C(Cl)Cl)n1 7.08 µM
O=C(NC(=S)Nc1ccc(Cl)cc1Cl)C1CC1 5.01 µM
Brc1ccc(Nc2c3c(nc4ncnn24)CCC3)cc1 12.6 µM
CC(C)(C)C1CCC(=NNC(=O)c2cc(-c3ccccc3)n[nH]2)CC1 (stereo not drawn) 11.2 µM
CCn1c2ccccc2c2cc(NC(=S)N3CCOCC3)ccc21 3.16 µM
Cc1ccc(/C=N/NC(=S)NC2CCCCC2)o1 0.251 µM

Activity change, negative = inhibition, inactive:
CC(=O)OCC(=O)[C@@]1(O)CCC2C3CCC4=CC(=O)CC[C@@]4(C)[C@]3(F)C(O)C[C@]21C (stereo partly drawn) 24.6%
O=C(c1noc2c1CCCC2)N1CCc2ccccc2C1 21%
CCOC(=O)C1CCN(C(=O)CN2C(=O)c3cccnc3Oc3ccc(C)cc32)CC1 -7.07%
CCOC(=O)CNC(=O)/C(=C\c1ccc(F)cc1)NC(=O)c1ccccc1 5.21%
CCC(=O)Nc1ccc(C(=O)Nc2cc(C)on2)cc1 -13.3%
COc1cccc(N(CC(=O)NC2CCCCCC2)S(=O)(=O)c2ccccc2)c1 -18.8%
COCCNC(=O)c1ccc(Cn2c(SCC(=O)NCC3CCCO3)nc3ccc(Br)cc3c2=O)cc1 (stereo not drawn) 5.53%
COCC1CCN(C(=O)C2CCC(=O)N(Cc3cccc(C(F)(F)F)c3)C2)CC1 (stereo not drawn) 3.4%
COc1ccc(NC(=O)CSc2nc(SC)ns2)c(OC)c1 14.7%
Cc1onc(C(=O)NN)c1C(=O)N1CCN(C(c2ccccc2)c2ccccc2)CC1 -15%
Cc1cc(C(=O)NCCCc2ccccc2)no1 17.6%
Cc1cc(Cl)ccc1OCCCC(=O)NCc1ccccn1 16.2%
Cc1ccc(C)c(N2CCN(C(=O)CCCCn3c(=O)[nH]c4ccccc4c3=O)CC2)c1 4.13%
COc1ccc(Cc2nc3ccc(C(=O)N4CCC(N(C)C)C4)cc3o2)cc1 (stereo not drawn) 6.86%
O=[N+]([O-])c1ccccc1/C=N/n1c(COc2ccccc2)n[nH]c1=S -17.4%
COc1ccc(-c2nnc(SCC(=O)c3cccs3)o2)c(OC)c1 31.9%
Cc1ccccc1NC(=O)Nc1ccccc1N1CCCCC1 -4.44%
Cc1cc(-c2cccs2)nc(-n2cccc2)n1 0.7%
COc1cccc(CNC(=O)C2CCCN(c3ncnc4c3nc3n4CCCCC3)C2)c1 (stereo not drawn) -14.6%
Cc1sc2ncn(CC(=O)NCCCC(=O)N3CCN(c4ccccc4F)CC3)c(=O)c2c1C 8.6%
COc1ccc(C2/C(=C(/O)c3ccc4c(c3)CC(C)O4)C(=O)C(=O)N2Cc2ccncc2)cc1 (stereo not drawn) -8.85%
Cc1ccc(S(=O)(=O)NC(=O)c2cccc(C)c2)cc1 0.442%
CC(C)CN(CC(C)C)C(=O)CN1c2cccc3cccc(c23)S1(=O)=O 27%
COc1cc(C(=O)NCCOC(=O)c2cccc(N(C)C)c2)cc(OC)c1OC 0.0134%
COc1ccc(CC(=O)NC(C)CCc2ccccc2)cc1 (stereo not drawn) 16.8%
CN(CCO)S(=O)(=O)c1ccc2c(c1)C(=O)c1cc(S(=O)(=O)N(C)CCO)ccc1-2 0.564%
CC(C)c1ccc(NC(=O)Cn2ncc3ccccc32)cc1 26.2%
Cc1ncoc1C(=O)N1CCCC(C(=O)c2ccc3c4c(cccc24)CC3)C1 (stereo not drawn) 27.1%
COc1ccccc1CNC(=O)c1ccc(N(C)S(=O)(=O)c2ccc(C)cc2)cc1 2.62%
COc1cc(-c2c(-c3ccc4c(c3)OCO4)noc2C)ccc1F -12.6%
COc1ccc(C2(O)C(=O)Nc3ccccc32)cc1 (stereo not drawn) 7.24%
CCCn1cc(S(=O)(=O)c2ccc(C)cc2)c(=O)c2cc(OCC)ccc21 0.63%
CC1=C/C(=N\S(=O)(=O)c2ccccc2)C(C(C)C)=CC1=O -9.35%
COc1ccc(OC)c(NC(=O)C2CCCN2S(=O)(=O)c2cccc3nsnc23)c1 (stereo not drawn) -27.5%
COc1ccc(-c2csc(N3CCN(Cc4ccc5c(c4)OCO5)CC3)n2)cc1 -0.746%
COc1ccc(C(=O)Nc2nncs2)c(OC)c1 -24.7%
CCCCOc1ccc(C(=O)NCc2ccncc2)cc1 15.1%
COc1ccc(S(=O)(=O)n2nc(C)c(S(=O)(=O)N3CCOCC3)c2C)cc1 -14.8%
CCCOc1cccc(C(=O)Nc2ccccc2C(=O)N2CCN(C)CC2)c1 -0.522%
COc1ccc(C(=O)Nc2ccccc2C(=O)N2CCN(c3ccccc3)CC2)cc1 13%
O=C(Nc1nncs1)c1cccc(S(=O)(=O)N2CCCCC2)c1 46.3%
COc1cccc(NC(=O)c2ccc(S(=O)(=O)N(C)C)cc2)c1 27.1%
CCOc1cccc(-n2nnnc2-c2ccc(OC)cc2)c1 35.9%
O=C(N/N=C/c1cccc(OC(=O)c2ccc([N+](=O)[O-])cc2)c1)c1cccnc1 -6.76%
Cn1cnc2c1c(=O)n(Cc1ccccc1C#N)c(=O)n2C -22%
COC(=O)c1ccc2ccccc2c1OC1OC(CO)C(O)C(O)C1NC(C)=O (stereo not drawn) -4.64%
CCn1c(=O)c(=O)[nH]c2c(=O)oc3ccc(S(=O)(=O)Nc4ccc(OC)cc4)cc3c21 3.51%
O=C1CCN(Cc2ccccc2)CCN1[C@H](CSc1ccccc1)c1ccccc1 6.36%
O=C(N/N=C/c1ccc(OC(=O)c2ccccc2Cl)cc1)c1ccc(O)cc1 -20.7%
O=c1cc(Cl)c2ccccc2n1-c1ccccc1 2.4%
C=CCn1c(CCc2ccc(OC(C)C)cc2)n[nH]c1=S 1.5%
O=S(=O)(NC1CC2CCC1C2)c1ccc(Cl)cc1 (stereo not drawn) 44% [at 1.91 µM]
Cc1cc(C)c2c(-c3ccc(F)cc3)c(C#N)c(=O)n(C)c2n1 -20%
CN(C)CCCNC(=S)NCc1ccc(Cl)cc1 3.62%
